# From the supplement of paper PMC4466140
# B1: unnamed (peptide)
# chain: HGKRRAPLLLAKLDV
# B2: unnamed (peptide)
# chain: QTMRQAPKRPDADVA
# Target: CaNbp2
# Assay: SPOT peptide array binding signal intensity (averaged, normalized) (arbitrary units (background-subtracted, floor 0; scale differs between SH3 domains)); higher = stronger binding of the SH3 domain to the peptide
# Experimental: (§1)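 GST-tagged SH3 domains from S. cerevisiae (Sc), A. gossypii (Ag), C. albicans (Ca) and S. pombe (Sp) were incubated at 10 ug/ml overnight at 4 C on cellulose SPOT membranes carrying 292 synthetic 15-mer peptides mined from the S. cerevisiae proteome (cysteines replaced by serines). Binding was detected with anti-GST antibody, HRP secondary and chemiluminescence, quantified with Genespotter, and reported as normalized spot intensities averaged over biological replicates.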
row,Binder,SPOT peptide array binding signal intensity
1,B1,1060
2,B2,1450

# Target: CaRvs167
# Assay: as above
# Experimental: as §1
row,Binder,SPOT peptide array binding signal intensity
1,B1,7.67
2,B2,163

# Target: CaRvs167-3
# Assay: as above
# Experimental: as §1
row,Binder,SPOT peptide array binding signal intensity
1,B1,17.5
2,B2,0.75

# Target: CaSho1
# Assay: as above
# Experimental: as §1
row,Binder,SPOT peptide array binding signal intensity
1,B1,95
2,B2,1860

# Target: CaSla1-D1-D2
# Assay: as above
# Experimental: as §1
row,Binder,SPOT peptide array binding signal intensity
1,B1,122
2,B2,553

# Target: CaSla1-D3
# Assay: as above
# Experimental: as §1
row,Binder,SPOT peptide array binding signal intensity
1,B1,8.75
2,B2,650

# Target: ScAbp1
# Assay: as above
# Experimental: as §1
row,Binder,SPOT peptide array binding signal intensity
1,B1,50
2,B2,7

# Target: ScBbc1
# Assay: as above
# Experimental: as §1
row,Binder,SPOT peptide array binding signal intensity
1,B1,12.2
2,B2,68.5

# Target: ScBem1-D1
# Assay: as above
# Experimental: as §1
row,Binder,SPOT peptide array binding signal intensity
1,B1,30
2,B2,1

# Target: ScBzz1-D1
# Assay: as above
# Experimental: as §1
row,Binder,SPOT peptide array binding signal intensity
1,B1,21.5
2,B2,6

# Target: ScBzz1-D2
# Assay: as above
# Experimental: as §1
row,Binder,SPOT peptide array binding signal intensity
1,B1,27
2,B2,27

# Target: ScCyk3
# Assay: as above
# Experimental: as §1
row,Binder,SPOT peptide array binding signal intensity
1,B1,102
2,B2,4

# Target: ScFus1
# Assay: as above
# Experimental: as §1
row,Binder,SPOT peptide array binding signal intensity
1,B1,136
2,B2,1110

# Target: ScHof1
# Assay: as above
# Experimental: as §1
row,Binder,SPOT peptide array binding signal intensity
1,B1,0.5
2,B2,0.5

# Target: ScHse1
# Assay: as above
# Experimental: as §1
row,Binder,SPOT peptide array binding signal intensity
1,B1,732
2,B2,84.5

# Target: ScLsb1
# Assay: as above
# Experimental: as §1
row,Binder,SPOT peptide array binding signal intensity
1,B1,≤ 0
2,B2,78

# Target: ScLsb2
# Assay: as above
# Experimental: as §1
row,Binder,SPOT peptide array binding signal intensity
1,B1,≤ 0
2,B2,29.5

# Target: ScLsb3
# Assay: as above
# Experimental: as §1
row,Binder,SPOT peptide array binding signal intensity
1,B1,16.5
2,B2,961

# Target: ScLsb4
# Assay: as above
# Experimental: as §1
row,Binder,SPOT peptide array binding signal intensity
1,B1,≤ 0
2,B2,524

# Target: ScMyo3
# Assay: as above
# Experimental: as §1
row,Binder,SPOT peptide array binding signal intensity
1,B1,1
2,B2,227

# Target: ScMyo5
# Assay: as above
# Experimental: as §1
row,Binder,SPOT peptide array binding signal intensity
1,B1,5.5
2,B2,47.5

# Target: ScNbp2
# Assay: as above
# Experimental: as §1
row,Binder,SPOT peptide array binding signal intensity
1,B1,210
2,B2,3190

# Target: ScPex13
# Assay: as above
# Experimental: as §1
row,Binder,SPOT peptide array binding signal intensity
1,B1,≤ 0
2,B2,766

# Target: ScRvs167
# Assay: as above
# Experimental: as §1
row,Binder,SPOT peptide array binding signal intensity
1,B1,11.3
2,B2,136

# Target: ScSho1
# Assay: as above
# Experimental: as §1
row,Binder,SPOT peptide array binding signal intensity
1,B1,186
2,B2,930

# Target: ScSla1-D1-D2
# Assay: as above
# Experimental: as §1
row,Binder,SPOT peptide array binding signal intensity
1,B1,126
2,B2,690

# Target: ScSla1-D3
# Assay: as above
# Experimental: as §1
row,Binder,SPOT peptide array binding signal intensity
1,B1,20.5
2,B2,700

# Target: SpAbp1-D1
# Assay: as above
# Experimental: as §1
row,Binder,SPOT peptide array binding signal intensity
1,B1,55
2,B2,66

# Target: SpBbc1
# Assay: as above
# Experimental: as §1
row,Binder,SPOT peptide array binding signal intensity
1,B1,0.5
2,B2,42.5

# Target: SpBzz1-D1
# Assay: as above
# Experimental: as §1
row,Binder,SPOT peptide array binding signal intensity
1,B1,204
2,B2,188

# Target: SpBzz1-D2
# Assay: as above
# Experimental: as §1
row,Binder,SPOT peptide array binding signal intensity
1,B1,≤ 0
2,B2,512

# Target: SpCyk3
# Assay: as above
# Experimental: as §1
row,Binder,SPOT peptide array binding signal intensity
1,B1,18
2,B2,3

# Target: SpHof1
# Assay: as above
# Experimental: as §1
row,Binder,SPOT peptide array binding signal intensity
1,B1,31.2
2,B2,51.5

# Target: SpHof1-2
# Assay: as above
# Experimental: as §1
row,Binder,SPOT peptide array binding signal intensity
1,B1,4.25
2,B2,27.5

# Target: SpHof1-3
# Assay: as above
# Experimental: as §1
row,Binder,SPOT peptide array binding signal intensity
1,B1,242
2,B2,32.8

# Target: SpHse1
# Assay: as above
# Experimental: as §1
row,Binder,SPOT peptide array binding signal intensity
1,B1,235
2,B2,240

# Target: SpLsb1
# Assay: as above
# Experimental: as §1
row,Binder,SPOT peptide array binding signal intensity
1,B1,≤ 0
2,B2,34

# Target: SpLsb4
# Assay: as above
# Experimental: as §1
row,Binder,SPOT peptide array binding signal intensity
1,B1,21.5
2,B2,990

# Target: SpMyo1
# Assay: as above
# Experimental: as §1
row,Binder,SPOT peptide array binding signal intensity
1,B1,2
2,B2,229

# Target: SpNbp2
# Assay: as above
# Experimental: as §1
row,Binder,SPOT peptide array binding signal intensity
1,B1,63.5
2,B2,847

# Target: SpPex13
# Assay: as above
# Experimental: as §1
row,Binder,SPOT peptide array binding signal intensity
1,B1,10
2,B2,35

# Target: SpRvs167
# Assay: as above
# Experimental: as §1
row,Binder,SPOT peptide array binding signal intensity
1,B1,≤ 0
2,B2,188

# Target: SpSla1-D1-D2
# Assay: as above
# Experimental: as §1
row,Binder,SPOT peptide array binding signal intensity
1,B1,≤ 0
2,B2,11

# Target: SpSla1-D3
# Assay: as above
# Experimental: as §1
row,Binder,SPOT peptide array binding signal intensity
1,B1,2
2,B2,491

# Target: AgAbp1
# Assay: as above
# Experimental: as §1
row,Binder,SPOT peptide array binding signal intensity
1,B2,17

# Target: AgBbc1
# Assay: as above
# Experimental: as §1
row,Binder,SPOT peptide array binding signal intensity
1,B2,170

# Target: AgBem1-D1
# Assay: as above
# Experimental: as §1
row,Binder,SPOT peptide array binding signal intensity
1,B2,369

# Target: AgBzz1-D1
# Assay: as above
# Experimental: as §1
row,Binder,SPOT peptide array binding signal intensity
1,B2,11

# Target: AgBzz1-D2
# Assay: as above
# Experimental: as §1
row,Binder,SPOT peptide array binding signal intensity
1,B2,10

# Target: AgCyk3
# Assay: as above
# Experimental: as §1
row,Binder,SPOT peptide array binding signal intensity
1,B2,≤ 0

# Target: AgFus1
# Assay: as above
# Experimental: as §1
row,Binder,SPOT peptide array binding signal intensity
1,B2,728

# Target: AgHof1
# Assay: as above
# Experimental: as §1
row,Binder,SPOT peptide array binding signal intensity
1,B2,9

# Target: AgHse1
# Assay: as above
# Experimental: as §1
row,Binder,SPOT peptide array binding signal intensity
1,B2,132

# Target: AgLsb1
# Assay: as above
# Experimental: as §1
row,Binder,SPOT peptide array binding signal intensity
1,B2,48.8

# Target: AgLsb4
# Assay: as above
# Experimental: as §1
row,Binder,SPOT peptide array binding signal intensity
1,B2,36

# Target: AgMyo5
# Assay: as above
# Experimental: as §1
row,Binder,SPOT peptide array binding signal intensity
1,B2,18.8

# Target: AgNbp2
# Assay: as above
# Experimental: as §1
row,Binder,SPOT peptide array binding signal intensity
1,B2,2740

# Target: AgRvs167
# Assay: as above
# Experimental: as §1
row,Binder,SPOT peptide array binding signal intensity
1,B2,20.3

# Target: AgSho1
# Assay: as above
# Experimental: as §1
row,Binder,SPOT peptide array binding signal intensity
1,B2,684

# Target: AgSla1-D1-D2
# Assay: as above
# Experimental: as §1
row,Binder,SPOT peptide array binding signal intensity
1,B2,9

# Target: AgSla1-D3
# Assay: as above
# Experimental: as §1
row,Binder,SPOT peptide array binding signal intensity
1,B2,14.8

# Target: CaAbp1-D1
# Assay: as above
# Experimental: as §1
row,Binder,SPOT peptide array binding signal intensity
1,B2,144

# Target: CaAbp1-D2
# Assay: as above
# Experimental: as §1
row,Binder,SPOT peptide array binding signal intensity
1,B2,292

# Target: CaBbc1
# Assay: as above
# Experimental: as §1
row,Binder,SPOT peptide array binding signal intensity
1,B2,942

# Target: CaBem1-D1
# Assay: as above
# Experimental: as §1
row,Binder,SPOT peptide array binding signal intensity
1,B2,565

# Target: CaBzz1-D1
# Assay: as above
# Experimental: as §1
row,Binder,SPOT peptide array binding signal intensity
1,B2,458

# Target: CaBzz1-D2
# Assay: as above
# Experimental: as §1
row,Binder,SPOT peptide array binding signal intensity
1,B2,286

# Target: CaCyk3
# Assay: as above
# Experimental: as §1
row,Binder,SPOT peptide array binding signal intensity
1,B2,35

# Target: CaFus1
# Assay: as above
# Experimental: as §1
row,Binder,SPOT peptide array binding signal intensity
1,B2,1110

# Target: CaHof1
# Assay: as above
# Experimental: as §1
row,Binder,SPOT peptide array binding signal intensity
1,B2,1

# Target: CaHse1
# Assay: as above
# Experimental: as §1
row,Binder,SPOT peptide array binding signal intensity
1,B2,146

# Target: CaLsb1
# Assay: as above
# Experimental: as §1
row,Binder,SPOT peptide array binding signal intensity
1,B2,18.2

# Target: CaLsb4
# Assay: as above
# Experimental: as §1
row,Binder,SPOT peptide array binding signal intensity
1,B2,910

# Target: CaMyo5
# Assay: as above
# Experimental: as §1
row,Binder,SPOT peptide array binding signal intensity
1,B2,56.2
